A selection: hits, their analogues and other compounds. The true share with any hit is near 5.4%.
AHR act – activates the human aryl hydrocarbon receptor | AHR-responsive luciferase reporter cells, luminescence | activation, % at 5 µM | 320,000 compounds, 2.5% hits | AID 2796; in the data active means activation above about 47%;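 further: 0% = vehicle wells and 100% = reference agonist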
NR0B1 inh – inhibitors of human orphan nuclear receptor DAX1 (NR0B1) | inhibition, % at 6.75 µM | AID 504766 | P51843 | 340,000 compounds, 0.99% hits | HEK293 Gal4-DAX1 luciferase reporter, luminescence;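 active means inhibition above the mean over all tested compounds plus 3 SD, cut at about 4.2% in these data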;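 further: 0% = DAX1-transfected cells with DMSO and 100% = empty-vector control cells with DMSO; inhibition shows as a rise in luminescence from relieved DAX1 repression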
Target sequence (P51843 207-470 limits assumed): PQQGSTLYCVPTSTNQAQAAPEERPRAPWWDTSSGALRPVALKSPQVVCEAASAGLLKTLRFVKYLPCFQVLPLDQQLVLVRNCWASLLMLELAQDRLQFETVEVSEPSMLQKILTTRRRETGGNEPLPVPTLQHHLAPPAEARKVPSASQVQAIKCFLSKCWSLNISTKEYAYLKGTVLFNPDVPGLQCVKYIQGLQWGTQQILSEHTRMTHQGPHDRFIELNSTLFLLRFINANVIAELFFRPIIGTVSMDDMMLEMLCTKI
HSF-1 act – increases HSF-1 driven luciferase reporter signal; NIH3T3-HGL HSF-1 luciferase reporter, MG132, 8 h; 100% = twice DMSO control signal; activation, % at 9 µM; 300,000 compounds, 1.7% hits;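 active means mean replicate activation of at least 50% with a set share of replicates each reaching 50%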;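 further: 0% = median of the neutral control wells and 100% = twice that signal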
HSF1 inhib – HSF1 inhibition; 300,000 compounds, 0.77% hits; AID 2098; NIH3T3-HGL HSE-luciferase, MG132-induced, luminescence 8 h; stronger effect = lower value; activity change, negative = inhibition, % at 7.5 µM (by protocol);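 active means more than half of replicate wells show activity change below -50%, luminescence cut by over half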;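 further: luciferase reports HSF-1 transcriptional activity via heat shock element; 0% = median of DMSO wells and -100% = zero luminescence signal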
FXN GAA850 act – activators of GAA850 frataxin (FXN) promoter. HEK293 lucGAA850 FXN promoter luciferase reporter, 24 h; percent of 10 µM SAHA response. activation, % at 6 µM. 360,000 compounds, 0.56% hits;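 active means activation above the average of all compounds screened plus 3 SD, cutoff fixed separately per campaign, cut at about 7.5% in these data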;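 further: 0% = DMSO wells and 100% = 10 µM SAHA wells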
AHR act confirm – human AHR activation, confirmation; shares compounds with AHR act; human cells, AHR-responsive luciferase reporter, luminescence; activation, % at 9 µM; 2,300 compounds, 87% hits; in the data active means activation above about 49%;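 further: HepG2 hepatoma cells carrying a DRE-driven firefly luciferase reporter; 0% = vehicle wells and 100% = reference agonist wells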
PXR counter – activates human PXR in AHR activator counter-screen; shares compounds with AHR act; cell-based PXR reporter, luciferase luminescence; activation, % at 11.6 µM; 2,300 compounds, 88% hits; in the data active means activation above about 11%;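 further: human hepatoma DPX-2 cells expressing full-length human PXR; 0% = DMSO and 100% = reference agonist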
Numbers without * were called inactive.

Cc1cc(=O)[nH]c(S/C=C/c2ccccc2)n1 was read as AHR act 118*, NR0B1 inh -1, HSF-1 act 14, HSF1 inhib 18, FXN GAA850 act 2, AHR act confirm 102* and PXR counter 26*.
N#Cc1c(N)nc(N)nc1Nc1ccc(Br)cc1 was read as AHR act 83*, NR0B1 inh 3, HSF-1 act 40, HSF1 inhib 24, FXN GAA850 act 4, AHR act confirm 72* and PXR counter 17*.
Screening c1ccc(-c2noc(-c3cccc4ccccc34)n2)nc1 returned AHR act 103*, NR0B1 inh -1, HSF-1 act -14, HSF1 inhib -19, FXN GAA850 act 1, AHR act confirm 21 and PXR counter 10.
`COc1cccc(Nc2nc(-c3cccs3)nc3ccccc23)c1` gave AHR act 88*, NR0B1 inh -1, HSF-1 act 8, HSF1 inhib -9, FXN GAA850 act 2, AHR act confirm 41 and PXR counter 68*.
For Cc1cccn2c(=O)c3cc(C(=O)NCC4CCCO4)c(=N)n(CC4CCCO4)c3nc12 (stereo unspecified) the results were AHR act 3, NR0B1 inh -1, HSF-1 act -14, HSF1 inhib -7 and FXN GAA850 act 1.
`Cc1ccc(/C=N/n2cc(-c3ccccc3)[nH]c2=S)s1` gave AHR act 96*, NR0B1 inh 2, HSF-1 act 32, HSF1 inhib 1, FXN GAA850 act 2 and AHR act confirm 84*.
For CCCn1c(=O)c2c(nc3n2CCCN3CCc2ccccc2)n(C)c1=O the results were AHR act 6, NR0B1 inh -1, HSF-1 act -8, HSF1 inhib -6 and FXN GAA850 act 2.
CC(=O)N/N=C/c1cc(C(C)(C)C)cc(/C=N/NC(C)=O)c1O was read as AHR act 82*, HSF-1 act -1, HSF1 inhib -2, FXN GAA850 act -1, AHR act confirm 83* and PXR counter 22*.
CN(c1ccccc1)S(=O)(=O)c1cccc(NC(=O)CCNC(=O)c2ccco2)c1 was read as NR0B1 inh 1 and FXN GAA850 act 1.
For O=C(O)COn1c(-c2ccccc2)nc2ccc([N+](=O)[O-])cc21 the results were AHR act 141*, NR0B1 inh 2, HSF-1 act 82*, HSF1 inhib 40, FXN GAA850 act 2 and AHR act confirm 53*.
`Cc1cc(N2CCCCC2)nc(-c2ccc(Br)cc2)n1` gave AHR act 80*, NR0B1 inh 2, HSF-1 act -4, HSF1 inhib 4, FXN GAA850 act 3, AHR act confirm 109* and PXR counter 3.
Cc1ccc(-c2nc3ccccn3c2NCc2ccc3c(c2)OCO3)cc1 was read as AHR act 109*, NR0B1 inh 1, HSF-1 act 34, HSF1 inhib 16, FXN GAA850 act 4, AHR act confirm 79* and PXR counter 85*.
`CN1CCN(/N=C/c2nc(-c3ccccc3)n3ccccc23)CC1` gave AHR act 102*, NR0B1 inh 0, HSF-1 act 2, HSF1 inhib -5, FXN GAA850 act 2, AHR act confirm 65* and PXR counter 16*.
Cc1ccccc1-c1cc(C(=O)NCc2ccc3c(c2)OCO3)n(CC2CC(c3cccnc3)=NO2)n1 (stereo unspecified) was read as AHR act 0, NR0B1 inh 0 and FXN GAA850 act -2.
COc1cccc(C(NC(C)=O)c2nc(-c3cccc(C(=O)O)c3)cs2)c1 (stereo unspecified) was read as FXN GAA850 act -1.
For CCOC(=O)C(C)Sc1nc(-c2ccccc2)nc2ccccc12 (stereo unspecified) the results were AHR act 4, NR0B1 inh -1, HSF-1 act 18, HSF1 inhib 7 and FXN GAA850 act 3.
`CC[C@]12c3[nH]c4cc(CCC(=O)N(C)C)ccc4c3CCN1C(=O)[C@@H](CC(=O)NC(C)(C)C)C[C@@H]2C(=O)N1CCN(C(=O)c2ccco2)CC1` gave NR0B1 inh 0 and FXN GAA850 act -1.
Screening COCCCNC(=S)NNC(=O)c1cccnc1 returned AHR act 108*, NR0B1 inh 2, HSF-1 act 9, HSF1 inhib -15, FXN GAA850 act -1, AHR act confirm 33 and PXR counter 6.
For O=C(Nc1cccc([N+](=O)[O-])c1)c1cc2ccccc2cc1O the results were AHR act 24, NR0B1 inh -7, HSF-1 act 1, HSF1 inhib 2 and FXN GAA850 act -8.
COc1ccc(CCN=C(N)NS(=O)(=O)c2ccc3ccccc3c2)cc1 was read as AHR act 11, NR0B1 inh 2, HSF-1 act -3, HSF1 inhib -11 and FXN GAA850 act 2.
Screening COc1ccc(C(=O)Nc2ccc3ccccc3c2)c(OC)c1 returned AHR act 85*, NR0B1 inh 5.8*, HSF-1 act 37, HSF1 inhib 5, FXN GAA850 act 5, AHR act confirm 96* and PXR counter 9.
Fc1ccc(F)c(C2=NNC(=Nc3ccccc3F)SC2)c1 was read as AHR act 79*, NR0B1 inh 3, HSF-1 act 81*, HSF1 inhib 31, FXN GAA850 act 5, AHR act confirm 70* and PXR counter 56*.
For COc1cccc(-n2cc(-c3ccc(F)cc3)[nH]c2=S)c1 the results were AHR act 108*, NR0B1 inh 3, HSF-1 act -12, HSF1 inhib -18, FXN GAA850 act 5, AHR act confirm 12 and PXR counter 52*.
CCC(C)Sc1ccc(-c2nc3ccc(C)cn3c2NCc2ccccc2)cc1 (stereo unspecified) was read as AHR act 3, NR0B1 inh 0 and FXN GAA850 act 0.
`CCCn1c(/C=C/c2ccccc2)nc2ccccc21` gave AHR act 88*, NR0B1 inh 1, FXN GAA850 act 4, AHR act confirm 118* and PXR counter 45*.
`COc1cc2ncnc(Nc3ccc4c(c3)OCO4)c2cc1OC` gave AHR act 104*, NR0B1 inh 0, HSF-1 act 14, HSF1 inhib -3, FXN GAA850 act 1, AHR act confirm 101* and PXR counter 25*.
Screening O=[N+]([O-])c1cccc(S(=O)(=O)Nc2ccc3cn[nH]c3c2)c1 returned AHR act 29, NR0B1 inh 0 and FXN GAA850 act 1.
Screening CN=c1sc(C(=O)Nc2cccc(Cl)c2)cc(=O)n1C returned AHR act 3, NR0B1 inh -2, HSF-1 act -10, HSF1 inhib -5 and FXN GAA850 act -1.

Screening data deposited in PubChem by several laboratories.
